Screens (PubChem)
Mtb BioA inh: inhibitors of Mycobacterium tuberculosis BioA enzyme; 360,000 compounds, 0.096% hits; purified M. tuberculosis BioA enzyme, plate reader; inhibition, % at 9.99 µM; in the data active means inhibition above about 40%
FadD28 FP inh: blocks FadD28 binding to the bisubstrate probe; 360,000 compounds, 0.22% hits; fluorescence polarization; inhibition, % at 12.5 µM; AID 588549; in the data active means inhibition above about 8.5%, passing the limit was not always enough
Mtb UGM inh: blocks M. tuberculosis UGM enzyme; P9WIQ1; purified UGM, fluorescence polarization probe displacement; inhibition, % at 10 µM; 320,000 compounds, 0.06% hits; AID 504406; in the data active means inhibition above about 10%, passing the limit was not always enough
Target sequence (P9WIQ1 whole entry, looked up): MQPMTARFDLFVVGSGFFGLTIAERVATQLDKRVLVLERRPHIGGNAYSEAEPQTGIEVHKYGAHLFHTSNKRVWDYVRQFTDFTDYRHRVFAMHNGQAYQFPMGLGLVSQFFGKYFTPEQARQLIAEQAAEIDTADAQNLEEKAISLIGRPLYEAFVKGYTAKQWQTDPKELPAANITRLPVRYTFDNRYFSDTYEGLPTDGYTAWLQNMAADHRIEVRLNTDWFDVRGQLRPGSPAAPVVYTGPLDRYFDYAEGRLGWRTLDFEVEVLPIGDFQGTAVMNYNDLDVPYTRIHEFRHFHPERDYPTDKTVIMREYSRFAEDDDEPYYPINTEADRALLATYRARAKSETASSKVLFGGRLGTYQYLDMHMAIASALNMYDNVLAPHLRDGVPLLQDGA
RecA intein inh: inhibitors of M. tuberculosis RecA intein splicing. P9WHJ3. cell-free RecA intein splicing, fluorescence. inhibition, % (test concentration not listed). 290,000 compounds, 0.75% hits. AID 2221; in the data active means inhibition above about 30%;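 further: 0% = vehicle wells and 100% = reference inhibitor control wells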
Y pestis TopoI: blocks Yersinia pestis topoisomerase I activity | Y. pestis Topo-I cleavage product accumulation, plate reader | activity, % at 10 µM | 360,000 compounds, 0.064% hits | AID 504884; in the data active means activity above about 50%, passing the limit was not always enough
Rv3671c protease: inhibitors of M. tuberculosis serine protease Rv3671c. 320,000 compounds, 0.048% hits. P9WHR9. inhibition, % at 5.96 µM;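 further: extracellular domain of Rv3671c used as enzyme; 0% = enzyme with DMSO and 100% = no enzyme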
GFP chromo cs: counter-screen GFP chromophore formation inhibition; shares compounds with RecA intein inh; cell-free GFP chromophore formation, fluorescence; EC50, µM; 2,100 compounds, 83% hits; AID 434968; call rule not given here
Rv3671c confirm: Rv3671c protease inhibition, confirmation. shares compounds with Rv3671c protease. inhibition, % at 5.96 µM. 140 compounds, 40% hits. AID 2761
The depositor's hits bear a star; · = no result shown. This is a sample that favours compounds with a hit; in the whole collection about 0.82% have one here. Unless noted, no stated cut-off is given here; in the data, active means inhibition above about 38%; inactive means the rest.

SMILES | Mtb BioA inh | FadD28 FP inh | Mtb UGM inh | RecA intein inh | Y pestis TopoI | Rv3671c protease | GFP chromo cs | others
O=C(Cc1ccccc1)N1CCN(c2ccccc2F)CC1 | 0 | -1 | -1 | 0 | -3 | 3 | ·
O=C1C(Cl)=C(N2CCCCC2)C(=O)N1c1ccccc1Cl | -4 | 0 | 0 | 77* | -3 | -6 | 6.2*
Cc1[nH]c2ccccc2c1/C=N/Nc1nc2ccccc2[nH]1 | 0 | 0 | 2 | 34* | -24 | 59* | >38 | Rv3671c confirm=41*
COc1cc(N)c(C(=O)c2nccc3cc(OC)c(OC)cc23)cc1OC | 2 | -1 | -1 | 18 | 8 | 9 | ·
Cc1cc(N/N=C/c2ccc(O)c(C)c2O)nc(-c2ccccc2O)n1 | -2 | 0 | 2 | 47* | 4 | 8 | >38
CCNC(=O)[C@@H]1[C@@H](CO)[C@@H]2Cn3c(ccc(-c4ccc(F)cc4)c3=O)[C@@H]2N1C(=O)Cc1cccnc1 | 3 | · | · | · | · | · | ·
COc1ccc(S(=O)(=O)Nc2cccc3c2O[C@@H](CN(C)C(=O)Nc2ccccc2)[C@H](C)CN([C@H](C)CO)C3=O)cc1 | -1 | · | · | · | · | · | ·
CCCCCCOc1ccc(N2C(=O)CC(S/C(N)=N/N=C(\C)c3cccs3)C2=O)cc1 (centres undefined) | -1 | -4 | -3 | -4 | 63* | 1 | ·
CC1=NN(c2ccc(F)cc2)C(=O)C1C(c1cccc(O)c1)c1c(C)[nH]n(-c2ccc(F)cc2)c1=O (centres undefined) | · | 1 | 1 | 97* | -9 | -112 | 1.8*
COc1ccc(-c2cc(=O)[nH][nH]2)cc1 | 8 | -3 | 1 | 98* | -1 | -102 | 1.9*
CCOc1ccc(C2C(C#N)=C(N)Oc3nc[nH]c(=O)c32)cc1OC (centres undefined) | -2 | 4 | -1 | -4 | 5 | -7 | ·
CC12CCC(=O)N1C(C(=O)Nc1cc(C(F)(F)F)ccc1N1CCCCC1)CS2 (centres undefined) | · | -1 | -2 | -8 | 20 | 40* | · | Rv3671c confirm=0
C[C@@H]1CN([C@@H](C)CO)C(=O)c2cccc(NS(=O)(=O)c3ccc(F)cc3)c2O[C@H]1CN(C)S(=O)(=O)c1ccc(Cl)cc1 | 3 | · | · | · | · | · | ·
COc1ccccc1C#Cc1ccc([C@@H]2[C@@H](C#N)N(C(=O)C3CCC3)[C@H]2CO)cc1 | -5 | · | · | · | · | · | ·
COc1ccc(NC(=O)CSCC(=O)Nc2ccc(S(=O)(=O)N3CCCCC3)cc2)cc1 | 0 | 1 | -9 | -1 | 10 | -8 | ·
O=[N+]([O-])c1ccc(NCc2ccccc2)c2nonc12 | · | · | 7 | 5 | · | 49* | · | Rv3671c confirm=43*
O=C1c2ccccc2-c2onc3ccc(Oc4ccccc4)c1c23 | 1 | -2 | 1 | 86* | -2 | -62 | 0.81*
CCOC(=O)CSc1nnc(C)c(=O)[nH]1 | -1 | -4 | 1 | 0 | -6 | -18 | ·
O=C(c1ccncc1)N(c1ccc2oc3c(c2c1)CCCC3)S(=O)(=O)c1ccc(F)cc1 | · | -1 | -1 | 51* | 0 | -14 | 4.1*
O=C(C[C@@H]1CC[C@@H]2NC[C@H](O)COC[C@H]2O1)NCc1ccc(Oc2ccccc2)cc1 | -1 | · | · | · | · | · | ·
CO[C@@H]1CN(C)C(=O)c2cc(NS(=O)(=O)c3cccc(F)c3)ccc2OC[C@H](C)NC[C@@H]1C | -1 | · | · | · | · | · | ·
Cn1c(/C(C#N)=C/c2ccc(-c3ccc(S(N)(=O)=O)cc3)o2)nc2ccccc21 | 2 | 11* | 7 | · | -8 | 47* | · | Rv3671c confirm=-4
CSc1nc(=S)n(-c2ccc([N+](=O)[O-])cc2)c(C)c1C(C)=O | 15 | -3 | 2 | 35* | -12 | -2 | >38
CC(=O)N1CC[C@@H]2[C@H]1c1cc(-c3cccc(F)c3)ccc1N(C)[C@H]2CO | 11 | · | · | · | · | · | ·
CSc1ccc(CN(C)C(=O)c2cc(=O)c3ccccc3o2)cc1 | 1 | -5 | 0 | 1 | 28 | 3 | ·
SMILES | Mtb BioA inh | FadD28 FP inh | Mtb UGM inh | RecA intein inh | Y pestis TopoI | Rv3671c protease | GFP chromo cs | others
Cc1ccc(-n2nc(C)c(C(=O)O)n2)c(C)c1 | 0 | -3 | -1 | 11 | 0 | -7 | ·
C[C@H](CO)N1C[C@H](C)[C@@H](CN(C)Cc2ccccc2)Oc2ccc(NC(=O)c3ccncc3)cc2C1=O | 0 | · | · | · | · | · | ·
CCCCOC(=O)c1ccc(OC(=O)c2cccnc2)cc1 | 5 | -1 | -2 | 29 | 16 | 4 | ·
O=C(NCC1CCCO1)c1onc(CSc2ccc(Cl)cc2)c1C(=O)O (centres undefined) | -1 | 0 | 6 | -3 | 0 | 84* | · | Rv3671c confirm=0
O=C(Oc1ccccc1N1C(=O)CCC1=O)c1ccco1 | 1 | -1 | 1 | 36* | 2 | 5 | >38
C[C@H](CO)N1C[C@H](C)[C@H](CN(C)C(=O)Nc2ccc3c(c2)OCO3)OCCCC[C@H](C)Oc2ccc(NC(=O)c3ccccc3)cc2C1=O | -1 | · | · | · | · | · | ·
O=C(CN1CCN(S(=O)(=O)c2ccc(Cl)cc2)CC1)Nc1ccc2c(c1)OCO2 | 3 | -2 | 1 | 47* | -7 | -2 | >38
N#CC1(P(=O)(c2ccccc2)c2ccccc2)CCCC1 | 0 | -1 | 1 | 0 | 1 | 81* | · | Rv3671c confirm=2
CC(C)NC(=O)N(C)C[C@@H]1Oc2ccc(NC(=O)C3CCCCC3)cc2CC(=O)N([C@H](C)CO)C[C@H]1C | -2 | · | · | · | · | · | ·
O=C(N[C@H]1CC[C@@H](CCn2cc(C3CCCCC3)nn2)O[C@H]1CO)c1cccnc1 | 2 | · | · | · | · | · | ·
CC(=O)c1ccc(N2CCN(S(=O)(=O)c3c(C(=O)N4CCCCC4)c(C)n(C)c3C)CC2)cc1 | 13 | 0 | -2 | 1 | 19 | 6 | ·
CCC(=O)N(C)C[C@@H]1Oc2cc(-c3ccccc3C)ccc2S(=O)(=O)N([C@@H](C)CO)C[C@@H]1C | -2 | · | · | · | · | · | ·
COc1ccc(C#Cc2ccc3c(c2)[C@@H]2[C@@H](CCN2S(=O)(=O)c2cccc(OC)c2)[C@@H](CO)N3)cc1 | -4 | · | · | · | · | · | ·
COc1ccc2c(c1)-c1nc(/N=C/c3c(O)ccc4ccccc34)sc1CC2 | · | -1 | · | 51* | -5 | · | >38
Clc1ccc(Sc2ccc(/C=N/n3cnnc3)o2)cc1 | 11 | -3 | 1 | 24 | -7 | 3 | ·
CCc1nnc(NC(=O)c2nc(S(=O)(=O)Cc3ccc(C)cc3)ncc2Cl)s1 | -1 | 1 | -2 | 76* | 7 | 5 | 20*
CCSc1c([N+](=O)[O-])c(=O)n(-c2ccccc2)c2ccccc12 | -1 | -4 | -1 | 40* | -1 | -9 | >38
CCOC(=O)Cn1c(COc2ccccc2OC)[n+](C)c2ccccc21 | 1 | -3 | 0 | 0 | 1 | 0 | ·
C[C@H]1CN([C@@H](C)CO)C(=O)c2cc(NS(C)(=O)=O)ccc2O[C@H]1CN(C)Cc1ccncc1 | 0 | · | · | · | · | · | ·
